{"source": "the supplement of paper PMC7411054", "note": "Counter-ions that a name gives are not always drawn. A number with no mark means an inactive call."}
{"test_system": "WPMY1-CANX-COX4", "assay": "phenotypically active (imaging signature differs from DMSO and reproducible) at any of 0.3-9 uM (binary (1 = active, 0 = inactive)); higher = active", "settings": "treatment time: 24 h", "how_it_was_run": "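After 24 h at 0.3, 1, 3 or 9 µM, with four wells per treatment, fifteen gene-edited A549, HepG2 and WPMY1 reporter lines carrying BFP, GFP and RFP/FusionRed were imaged live. Each well's live-cell features were expressed relative to solvent control wells. Deviation required ≥3 of 4 wells past the 95th percentile of control Euclidean distances, and reproducibility a median replicate Pearson correlation over the 95th percentile of non-replicates. Phenotypic activity rested on both.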"}
{"smiles": "OCc1ccccc1O[C@@H]1O[C@H](CO)[C@@H](O)[C@H](O)[C@H]1O", "note": "[Salicin]", "phenotypically active": 0}
{"smiles": "O=C(c1ccc(C(=O)N2CCC(N3CCCC3)CC2)c(Nc2ccccc2)c1)N1CCC(N2CCCC2)CC1", "phenotypically active": 0}
{"smiles": "O=c1[nH]cc(F)c(=O)[nH]1", "note": "[5-Fluorouracil]", "phenotypically active": 0}
{"smiles": "CC[C@H](C)[C@H](NC(=O)OCc1ccccc1)C(=O)N[C@@H](CCC(=O)OC(C)(C)C)C(=O)N[C@@H](C)C(=O)N[C@H](C=O)CC(C)C", "phenotypically active": "1 (active)"}
{"smiles": "CN1CCN(C2=Nc3cc(Cl)ccc3Nc3ccccc32)CC1", "note": "[clozapine]", "phenotypically active": 0}
{"smiles": "Cc1cc(C(C)(C)C)c(O)c(C)c1CC1=NCCN1", "note": "[oxymetazoline]", "phenotypically active": 0}
{"smiles": "CC1(C)NC(=O)N(c2ccc([N+](=O)[O-])c(C(F)(F)F)c2)C1=O", "note": "[nilutamide]", "phenotypically active": 0}
{"smiles": "CCN1CCN(C(c2cccnc2)c2cc(Cl)c3cccnc3c2O)CC1", "note": "(centres undefined)", "phenotypically active": "1 (active)"}
{"smiles": "CCOc1cc(N2CCC(O)CC2)ccc1Nc1ncc2c(n1)N(C)c1ccccc1C(=O)N2C", "phenotypically active": "1 (active)"}
{"smiles": "Cc1c2oc3c(C)ccc(C(=O)NC4C(=O)NC(C(C)C)C(=O)N5CCCC5C(=O)N(C)CC(=O)N(C)C(C(C)C)C(=O)OC4C)c3nc-2c(C(=O)NC2C(=O)NC(C(C)C)C(=O)N3CCCC3C(=O)N(C)CC(=O)N(C)C(C(C)C)C(=O)OC2C)c(N)c1=O", "note": "(centres undefined) [Actinomycin D]", "phenotypically active": "1 (active)"}
{"smiles": "Nc1nc2ccc(OC(F)(F)F)cc2s1", "note": "[riluzole]", "phenotypically active": 0}
{"smiles": "NCCNS(=O)(=O)c1cccc2cnccc12", "note": "[H-9 dihydrochloride]", "phenotypically active": 0}
{"smiles": "N#Cc1c(NC(=O)c2cccc3ccccc23)sc2c1CCCC2", "phenotypically active": "1 (active)"}
{"smiles": "COc1ccc2c(Oc3ccc(NC(=O)c4c(C)n(CC(C)(C)O)n(-c5ccccc5)c4=O)nc3)ccnc2c1", "phenotypically active": 0}
{"smiles": "C[C@@H](c1ncncc1F)[C@](O)(Cn1cncn1)c1ccc(F)cc1F", "note": "[voriconazole]", "phenotypically active": 0}
{"smiles": "CN1C/C(=C/c2ccc(B(O)O)cc2)C(=O)/C(=C/c2ccc(B(O)O)cc2)C1", "phenotypically active": "1 (active)"}
{"smiles": "Nc1ccn([C@@H]2O[C@H](CO)[C@@H](O)C2(F)F)c(=O)n1", "note": "[gemcitabine]", "phenotypically active": "1 (active)"}
{"smiles": "Oc1ccc(Nc2nc(-c3ccc(Cl)cc3)cs2)cc1", "phenotypically active": "1 (active)"}
{"smiles": "C/C(=C/C(=O)Nc1ccccc1C(=O)O)c1ccc2ccccc2c1", "phenotypically active": 0}
{"smiles": "NCCC(O)(P(=O)(O)O)P(=O)(O)O", "note": "[pamidronate]", "phenotypically active": 0}
{"smiles": "CCN1CCN(c2ccc(Nc3cc(N(C)C(=O)Nc4c(Cl)c(OC)cc(OC)c4Cl)ncn3)cc2)CC1", "phenotypically active": 0}
{"smiles": "Cc1nc(NC(=O)N2CCC[C@H]2C(N)=O)sc1-c1ccnc(C(C)(C)C(F)(F)F)c1", "note": "[alpelisib]", "phenotypically active": "1 (active)"}
{"smiles": "CCN(CC)CCCC(C)Nc1ccnc2cc(Cl)ccc12", "note": "(centres undefined) [chloroquine]", "phenotypically active": "1 (active)"}
{"smiles": "C[C@H]1O[C@H](O[C@H]2[C@H](O)[C@@H](O)[C@@H](O[C@H]3[C@H](O)[C@@H](O)[C@H](O)O[C@@H]3CO)O[C@@H]2CO)[C@H](O)[C@@H](O)[C@@H]1N[C@H]1C=C(CO)[C@@H](O)[C@H](O)[C@H]1O", "note": "[Acarbose]", "phenotypically active": 0}
{"smiles": "C/C(=C/c1ccc(C(=O)O)cc1)c1ccc2c(c1)C(C)(C)CCC2(C)C", "phenotypically active": "1 (active)"}
{"smiles": "Cc1ccc(S(=O)(=O)/C=C/C#N)cc1", "phenotypically active": "1 (active)"}
{"smiles": "O=c1cc(-c2cccc3c2Sc2ccccc2S3)oc(N2CCOCC2)c1", "phenotypically active": "1 (active)"}
{"smiles": "CCCc1nc2c(C)cc(-c3nc4ccccc4n3C)cc2n1Cc1ccc(-c2ccccc2C(=O)O)cc1", "note": "[telmisartan]", "phenotypically active": 0}
{"smiles": "CC(C)CCN1c2nc(Nc3cc(F)c(O)c(F)c3)ncc2N(C)C(=O)C1C", "note": "(centres undefined)", "phenotypically active": "1 (active)"}
{"smiles": "COc1cc2nccc(Oc3ccc(NC(=O)NC4CC4)c(Cl)c3)c2cc1C(N)=O", "note": "[lenvatinib]", "phenotypically active": 0}
{"smiles": "Nc1cc(C(F)(F)F)c(-c2cc(N3CCOCC3)nc(N3CCOCC3)n2)cn1", "note": "[buparlisib]", "phenotypically active": "1 (active)"}
{"smiles": "Nc1ccn([C@@H]2O[C@H](CO)[C@@H](O)[C@H]2O)c(=O)n1", "note": "[Cytidine]", "phenotypically active": 0}
{"smiles": "OC(CCN1CCCCC1)(c1ccccc1)C1CCCCC1", "note": "(centres undefined) [trihexyphenidyl]", "phenotypically active": 0}
{"smiles": "COc1cc([C@@H]2c3cc4c(cc3[C@@H](O[C@@H]3O[C@@H]5CO[C@@H](C)O[C@H]5[C@H](O)[C@H]3O)[C@H]3COC(=O)[C@H]23)OCO4)cc(OC)c1O", "note": "[etoposide]", "phenotypically active": "1 (active)"}
